In all, about 330,000 compounds went through this assay and about 1,900 (0.58%) were called active. Inconclusive results (about 4%) are left out. Rule as the data show it: inconclusive = inhibition above about 70% without an active follow-up result; inactive = below that. A selection follows. Results with a measured potency or affinity are listed apart.
assay: M. tuberculosis growth inhibition, HTS (AID 449762);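 also: bacterial growth assessed after seven days of incubation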; conditions: M. tuberculosis H37Rv growth inhibition, 7H9 media; at 25 µM; hits give high values

| Structure (SMILES) | inhibition |
| --- | --- |
| O=C(CCCN1C(=O)S/C(=C\C=C\c2ccccc2)C1=O)Nc1ccc(C(=O)O)cc1 | -3.27% (inactive) |
| O=C(COc1ccc(C(=S)N2CCOCC2)cc1Cl)Nc1ccccc1Cl | 6.58% (inactive) |
| O=C(NNC(=O)C1CCN(S(=O)(=O)c2ccccc2C(F)(F)F)CC1)c1ccccc1O | 6.28% (inactive) |
| COc1cccc(N2CCN(C(=O)CCNS(=O)(=O)c3ccc4c(c3)c(=O)n(C)c(=O)n4C)CC2)c1 | -0.56% (inactive) |
| CCC(CC)c1nnc(NC(=O)c2cc([N+](=O)[O-])ccc2N2CCCCC2)s1 | 9.65% (inactive) |
| COc1ccc(Nc2nc(N)nc(CN3CCc4ccccc4C3)n2)cc1 | 7.44% (inactive) |
| Cc1ccc(Nc2nc(N)nc(CN3CCN(C)CC3)n2)cc1 | -7.52% (inactive) |
| CCC(C)c1ccc(OCC(=O)O)cc1 (stereo not given) | -1.06% (inactive) |
| COC(=O)c1ccc(COC(=O)c2ccc(CO)cc2)o1 | 9.22% (inactive) |
| CCOc1cc(C(N)=O)cc(Br)c1OC | -2.81% (inactive) |
| CC(C)COC(=O)NCCCOC(=O)Nc1ccccc1 | 2.06% (inactive) |
| Cc1ccc(C)c(NC(=O)CCc2c(C)nn(-c3ccc(N4CCCCC4)nn3)c2C)c1 | -0.31% (inactive) |
| COc1ccccc1CNC(=O)CSc1nc(C)cs1 | -6.19% (inactive) |
| CN(CCOc1ccc(Cl)cc1)C(=O)CN1C(=O)NC2(CCCC2)C1=O | -10.9% (inactive) |
| Fc1ccc(OCCOCCN2CCNCC2)cc1 | -3.98% (inactive) |
| COc1ccc(C[C@H]2CN3C(=NC[C@@H]3C)N2CCNC(=O)CCC2CCCCC2)cc1 | -0.84% (inactive) |
| COc1ccc(C[C@H]2CN3C(=NC[C@H]3C)N2CCNC(=O)CCC2CCCCC2)cc1 | 2.73% (inactive) |
| O=C1C(Cc2ccccc2)Nc2ncnc(N3CCN(c4ccccc4)CC3)c2N1Cc1ccc(Br)cc1 (stereo not given) | 0.68% (inactive) |
| COc1ccc(C2CC(=O)C3=C(C2)Nc2ccccc2N(C(C)=O)C3c2ccco2)cc1 (stereo not given) | -14% (inactive) |
| O=C(c1ccc(F)cc1)C(CN1CCOCC1)c1ccccc1 (stereo not given) | 3.13% (inactive) |

| Structure (SMILES) | inhibition |
| --- | --- |
| CC(CN1CCOCC1)C(=O)c1ccccc1 (stereo not given) | 3.78% (inactive) |
| COc1ccc(C(NC(=O)c2cccc(F)c2)c2ccccc2)cc1 (stereo not given) | -16.4% (inactive) |
| C=CCn1cnc2c(nnn2-c2cc(C)cc(C)c2)c1=O | 7.46% (inactive) |
| Cc1ccc(C(=O)NN(CCC(=O)NC(C)(C)C)C2=NS(=O)(=O)c3ccccc32)cc1 | 3.72% (inactive) |
| CC1(C)CC(NC(=O)c2cccc(S(=O)(=O)N(Cc3ccccc3)c3ccccc3)c2)CC(C)(C)N1 | -5.74% (inactive) |
| O=C(O)c1ccc(Cl)c(S(=O)(=O)N(Cc2ccccc2)c2ccccc2)c1 | -3.72% (inactive) |
| Cc1nn(CCCC(=O)N2CCN(c3ccc(F)cc3)CC2)c(C)c1[N+](=O)[O-] | 2.18% (inactive) |
| Cc1cc[n+](CC[n+]2ccc(C)cc2)cc1 | -0.82% (inactive) |
| CCC(C)(C)c1ccc(OCC(=O)N(C)C)c(C(C)(C)CC)c1 | -12.9% (inactive) |
| CCc1ccc(C(=O)Nc2ccc3nc(C)ccc3c2)cc1 | 0.01% (inactive) |
| CCc1nc2ccccc2c(C(=O)Nc2cccc(C)c2)c1C | 7.7% (inactive) |
| CCc1nc2ccccc2c(C(=O)Nc2ccc(C)cc2)c1C | 4.44% (inactive) |
| CCOC(=O)C1CCCN(CC(O)COc2cccc(C)c2)C1 (stereo not given) | -3.72% (inactive) |
| COc1ccccc1C(=O)N/C(=C\c1ccccc1)C(=O)NC(Cc1ccccc1)C(=O)O (stereo not given) | -6.9% (inactive) |
| Cc1ccc(NC(=O)CSCC(=O)N=c2sccn2C)cc1 | -9.96% (inactive) |
| Cc1nc2c(c(=O)c3ccccc3n2C)c(=O)n1C1CCCCCC1 | -2.45% (inactive) |
| CCc1nc2c(c(=O)c3ccccc3n2C)c(=O)n1C1CCCCCC1 | 6.04% (inactive) |
| COc1ccc(OC)c(S(=O)(=O)N2CCCCC2C(=O)O)c1 (stereo not given) | -12.8% (inactive) |
| COc1ccccc1OCCCCN1CCN(c2ccccc2OC)CC1 | -3.03% (inactive) |
| COc1ccccc1N1CCN(CCCCOc2c(OC)cccc2OC)CC1 | 4.13% (inactive) |

| Structure (SMILES) | inhibition |
| --- | --- |
| CN(C)c1cccc2c1c(NC(=O)c1ccc(F)cc1)nn2C | -5.17% (inactive) |
| Cc1nc2c(c(=O)[nH]1)C(c1ccc([N+](=O)[O-])cc1)c1c(c3ccccc3oc1=O)O2 (stereo not given) | 4.87% (inactive) |
| O=S(=O)(NC1CC(NS(=O)(=O)OCC(Cl)(Cl)Cl)C2CCCCC12)OCC(Cl)(Cl)Cl (stereo not given) | 4.68% (inactive) |
| CCC1Oc2ccc(C)cc2N(CC(=O)N2CCCC2)C1=O (stereo not given) | 9.77% (inactive) |
| COC1=Cc2c(ccc3ccc(=O)oc23)OC1(C)C | 1.79% (inactive) |
| CC1(C)Oc2ccc3ccc(=O)oc3c2/C(=C/O)C1=O | 2.64% (inactive) |
| O=C(OCc1nnc(-c2ccc(Cl)cc2)o1)C12CC3CC(CC(O)(C3)C1)C2 | 7.22% (inactive) |
| CCOC(=O)c1cc(C(=O)NC(C)c2ccccc2)c(C)[nH]c1=O (stereo not given) | -4.64% (inactive) |
| CCOC(=O)c1nnc(-c2ccc(C)cc2)nc1Sc1ccccc1Cl | 13.5% (inactive) |
| CCOC(=O)c1nnc(-c2ccccc2)nc1Sc1c(Cl)cccc1Cl | 4.17% (inactive) |
| CCOC(=O)c1c(NCc2ccccc2)n[nH]c1C | -5.08% (inactive) |
| CCOC(=O)c1nnc(-c2ccccc2)nc1NC | -30.8% (inactive) |
| O=C(CCN1C(=O)/C(=C\c2ccccc2Cl)SC1=S)Nc1cccnc1 | 2.83% (inactive) |
| COC(=O)C1C2c3ccccc3OC1(C)N=c1s/c(=C/c3cn(C)nc3C)c(=O)n12 (stereo not given) | -3.81% (inactive) |
| CC(=O)C1C2c3ccccc3OC1(C)N=c1s/c(=C/c3cn(C)nc3C)c(=O)n12 (stereo not given) | 1.62% (inactive) |
| COc1ccc(-c2cc3ccccc3oc2=O)cc1NC(=O)c1ccc(Br)o1 | -2.95% (inactive) |
| COc1ccc(-c2cc3ccccc3oc2=O)cc1NC(=O)c1cccnc1 | 4.8% (inactive) |
| Cn1c(-c2nonc2N)nc2ccccc21 | 0.49% (inactive) |
| COc1ccccc1C(c1c(N)n(C)c(=O)n(C)c1=O)C(C)[N+](=O)[O-] (stereo not given) | 43.9% (inactive) |
| CC(C(c1cccs1)c1c(N)n(C)c(=O)n(C)c1=O)[N+](=O)[O-] (stereo not given) | -8.45% (inactive) |
